# Measured values published in the supplement of paper PMC6555819.
# Legend:
# Experiment in all cases: PBM binding z-score (relative to random genomic background probes); higher = stronger binding; sequences stand for … in GC…GCGATTGACAGCGTAGAATGAAGG
# [1] = system: FXR:RXRa (NR concentration 270 nM, RXRa partner concentration 90 nM)
# Summary of the method: (§1)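 On custom Agilent 4×180K arrays, double-stranded probes with 34-nt variable regions carried direct-repeat seeds, single-nucleotide variants, half-site ablations or random human genomic background. Ligand-free nuclear receptor dimers were applied for 1 h, and binding was read with antibodies against each partner (one per run). Binding z-scores come from regression-normalized fluorescence, with the random background probes as reference.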
# [2] = system: LXRa:RXRa (NR concentration 270 nM, RXRa partner concentration 90 nM)
# Summary of the method: as §1
# [3] = system: LXRa homodimer (NR concentration 270 nM)
# Summary of the method: as §1
# [4] = system: LXRb:RXRa (NR concentration 270 nM, RXRa partner concentration 90 nM)
# Summary of the method: as §1
# [5] = system: LXRb homodimer (NR concentration 270 nM)
# Summary of the method: as §1
# [6] = system: PPARa:RXRa (NR concentration 270 nM, RXRa partner concentration 90 nM)
# Summary of the method: as §1
# [7] = system: PPARg:RXRa (NR concentration 180 nM, RXRa partner concentration 90 nM)
# Summary of the method: as §1
# [8] = system: PPARg:RXRa 270nM:90nM, anti-RXR (NR concentration 270 nM, RXRa partner concentration 90 nM)
# Summary of the method: as §1
# [9] = system: PPARg:RXRa 30nM:10nM, anti-RXR (NR concentration 30 nM, RXRa partner concentration 10 nM)
# Summary of the method: as §1
# [10] = system: PPARg:RXRa 90nM:30nM, anti-RXR (NR concentration 90 nM, RXRa partner concentration 30 nM)
# Summary of the method: as §1
# [11] = system: PPARg:RXRa DBDmut IVT, anti-RXR (DBD mutation: RXRa K156A/R161A, NR concentration 270 nM, RXRa partner concentration 90 nM)
# Summary of the method: as §1
# [12] = system: PPARg:RXRa IVT, anti-PPARg (NR concentration 270 nM, RXRa partner concentration 90 nM)
# Summary of the method: as §1
# [13] = system: PPARg DBDmut:RXRa IVT, anti-PPARg (DBD mutation: PPARg1 K132A/R137A, NR concentration 270 nM, RXRa partner concentration 90 nM)
# Summary of the method: as §1
# [14] = system: PPARg DBDmut IVT, anti-PPARg (DBD mutation: PPARg1 K132A/R137A, NR concentration 270 nM)
# Summary of the method: as §1
# [15] = system: PPARg homodimer (NR concentration 180 nM)
# Summary of the method: as §1
# [16] = system: PXR:RXRa (NR concentration 270 nM, RXRa partner concentration 90 nM)
# Summary of the method: as §1
# [17] = system: PXR homodimer (NR concentration 270 nM)
# Summary of the method: as §1
# [18] = system: RARa:RXR (NR concentration 270 nM, RXRa partner concentration 90 nM)
# Summary of the method: as §1
# [19] = system: RARa homodimer (NR concentration 270 nM)
# Summary of the method: as §1
# [20] = system: RARb:RXRa (NR concentration 270 nM, RXRa partner concentration 90 nM)
# Summary of the method: as §1
Sequence,PBM binding z-score [1],PBM binding z-score [2],PBM binding z-score [3],PBM binding z-score [4],PBM binding z-score [5],PBM binding z-score [6],PBM binding z-score [7],PBM binding z-score [8],PBM binding z-score [9],PBM binding z-score [10],PBM binding z-score [11],PBM binding z-score [12],PBM binding z-score [13],PBM binding z-score [14],PBM binding z-score [15],PBM binding z-score [16],PBM binding z-score [17],PBM binding z-score [18],PBM binding z-score [19],PBM binding z-score [20]
CTCAAAAGGTCGTGCTCAGGTGAGTATACCAAAC,5.46,4.03,0.165,3.42,0.129,4.98,3.14,3.85,0.896,2.75,1.02,2.03,0.582,0.851,1.51,3.24,0.288,4.2,0.127,4.03
AATGCAGGGTCACTAGGCCAGAGTAGGTACGAAT,6.22,4.62,0.0121,3.54,0.179,5.78,7.48,6.77,3.41,5.76,4.1,5.62,1.45,0.273,2.1,3.26,0.127,4.25,0.109,4.13
ATAGGTAGGTTAGCTGGGGTCATTCAGACTAGGC,4.92,5.76,2.97,4.81,1.29,4.82,2.59,3.65,1.45,2.69,2.88,2.9,1.18,0.716,3.23,6.38,4.41,5.88,1.73,3.2
CAAACTAGGTCAAGGTCATAGTCGGTTTGTGCCA,6.58,5.31,3.83,4.11,1.07,5.92,9.25,7.76,6.24,8,8.52,8.68,4.59,1.94,4.4,5.2,2.73,5.56,1.31,4.97
TAGCCTAGGTCAGATGGGGCCAGTATACGCTATA,2.75,1.56,-0.0271,1.38,-0.069,1.78,0.972,1.14,0.184,0.725,1.03,1.7,-0.854,-0.361,0.556,3.45,-0.272,1.24,-0.56,3.42
CTTCCAAGGTCAAGGTCAGTGAAAGAGACTCGAA,7.44,6.06,1.86,4.85,1.61,6.31,6.43,6.37,3.11,5.13,3.34,4.97,0.569,0.303,3.58,4.76,1.05,5.07,0.686,5.83
GGAACGAGGGCCTTCGAGTTGATAGCATGGCGAT,-0.344,-0.805,-0.648,-0.91,-1.22,-0.579,0.209,-0.359,-0.539,-0.758,0.104,-0.566,-0.653,-1.28,-1.03,-0.313,-0.534,-0.659,-0.765,-0.306
TCTAGTTGGGCACGGAGGTCACACACGACGGGTA,2.68,2.91,1.6,2.66,0.446,3.52,2.82,3.41,2.73,2.96,1.69,2.93,1.02,-0.0176,2.73,3.91,0.835,4.24,0.793,3.36
TCTTCTAGATCAATAGAGGTTAAGAAAGTGCGCT,0.907,3.4,0.664,1.92,0.831,1.9,0.156,2,3.32,2.76,2.16,1.48,1.87,0.999,0.764,3.02,0.423,1.8,0.413,0.98
CCTTACGGGGCACTCCAGGTTATAGCATCGGAGT,0.717,5.05,0.548,1.13,-0.636,0.679,0.305,0.0783,-0.441,-0.274,0.818,0.578,-0.912,-1.1,0.148,0.683,-0.195,0.828,-0.55,1.05
AATACAGGGTCATCGTAGGCCAGTGTACGCACAG,6.9,6.17,2.35,4.64,1.16,5.62,6.48,5.88,3.01,4.66,2.67,4.1,1.31,0.904,2.51,4.95,0.408,5.01,1,4.35
ATATGTAGGTTACATCCGGGTCGTTCAGGCTATG,1.06,2.86,0.557,1.67,0.653,3.5,5.18,4.47,1.66,3.49,7.59,7.22,2.21,1.61,1.23,1.64,0.721,1.35,0.787,1.49
ATATGTTGGTTATCGGGTCATTCAGTTTGCGCAT,2.39,2.42,1.49,2.76,1.77,2.86,1.7,2.19,0.577,1.65,2.6,3.36,1.53,2.49,2.81,3.49,7.6,3.19,2.08,2.05
ACTAGCAGGCCAAGTTTGGGTCACTTAAACAAAG,0.098,0.217,-0.18,0.878,-0.362,1.52,0.21,0.715,-0.186,0.815,0.815,1.34,-0.398,-0.134,0.336,0.603,-0.404,1.6,-0.389,1.91
